HT1080 IDH1KD tx = toxicity to HT-1080 IDH1 knockdown cells (counter line); HT-1080 IDH1 knockdown viability, ATP luminescence, 48 h; Potency, µM (top dose mostly 46.1 µM), for the others: top-dose activity, negative = toxicity, usual class: cytotoxic; hit rate 2% among 360,000;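 note: potency is the fitted concentration of half-maximal effect; 0% = DMSO wells and -100% = cell-free medium wells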
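Luminescent ATP read-out (CellTiter-Glo, 10 min at room temperature) after 48 h compound exposure at 37 °C gave viability of IDH1-knockdown HT-1080 cells. Activity was normalised to DMSO and cell-free wells, then fitted as concentration-response curves.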
DT40 TDP1 no CPT = qHTS for Inhibitors of human tyrosyl-DNA phosphodiesterase 1 (TDP1): qHTS in cells in absence of CPT | DT40 Tdp1-/- hTDP1 cells, no CPT, ATP luminescence, 48 h | Potency, µM (top dose mostly 46.2 µM), for the others: at the highest dose activity change, negative = growth inhibition, actives largely listed as inhibitors | hit rate 15% among 420,000; note: potency is the fitted concentration of half-maximal effect; nearly all actives have a fitted effect of over 55% in size
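Growth of hTDP1-complemented DT40 Tdp1-knockout cells is measured by ATP luminescence after at least 48 hr compound exposure at 37 °C, with DMSO substituting for the 20 nM CPT used in the parallel screen.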
IL-1B inflam inh = inhibitors of inflammasome signaling (IL-1 beta secretion). THP-1 LPS/ATP IL-1B secretion, AlphaLISA, 16 h; active compounds read low. activity change, % at 57.5 µM. hit rate 4.7% among 360,000. AID 743279; in the data active = activity change below about -50%; inconclusive = mostly about -30% to -49%
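Secreted IL-1B measured by AlphaLISA bead assay after 16 h compound exposure of THP-1 cells; compounds (final up to 57.5 uM) added 1 h before LPS (250 ng/mL) and ATP (1.25 mM) stimulation; lower signal means less secretion.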
TDP1 cell CPT = growth inhibition of DT40 Tdp1-/-;hTDP1 cells with camptothecin (screen for TDP1 inhibitors). chicken DT40 Tdp1-/-;hTDP1 cells + 20 nM CPT, ATP luminescence, 48 h. Potency, µM (highest dose often 46.2 µM), for inactives: at the top dose activity change, negative = growth inhibition, hits mostly inhibitors. hit rate 12% among 420,000; note: potency is the fitted concentration of half-maximal effect; nearly all actives have a fitted effect of over 55% in size
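Chicken DT40 Tdp1-/- cells stably complemented with human TDP1 were seeded at 400 cells/well in medium containing 20 nM camptothecin, exposed to pin-transferred compounds, and grown at 37 °C for at least 48 hr. Viability was read as ATP luminescence.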
HT1080-NT tox = kills 2HG-producing HT-1080-NT fibrosarcoma cells; AID 686970; HT-1080-NT fibrosarcoma viability, CellTiter-Glo ATP luminescence, 48 h; hit rate 1.6% among 360,000; Potency, µM (titrated, usually from 46.1 µM), for the others: at the highest dose activity, negative = less viability, usual class: cytotoxic;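 note: NT is the 2HG producing partner of a matched IDH1 knockdown line; potency is the fitted concentration of half-maximal effect; 0% = DMSO-treated cells and -100% = media-only wells without cells; nearly all actives have a fitted effect of over 55% in size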
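Read-out is CellTiter-Glo luminescence after 10 minutes at room temperature, following 48 hours' compound treatment of HT-1080-NT cells (750 cells/well, RPMI, 5% FBS, 37 degrees C).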
An asterisk follows results filed as active; ? = inconclusive; . = not tested or not shown. A selection: hits, their analogues and other compounds. The true share with any hit is near 19%. Unless noted, calls come from the whole dose curve; as a rule, active = well fitted curve in the direction sought with a large enough effect; inconclusive = small, poorly fitted or top-dose-only effect, or another doubt; inactive = no such curve, though single readings can be large; an effect the other way counts as inactive or inconclusive. Unless noted, % is set by controls: 0 for no effect and ±100 for the full control effect.

SMILES	HT1080 IDH1KD tx	DT40 TDP1 no CPT	IL-1B inflam inh	TDP1 cell CPT	HT1080-NT tox
Cc1ccc2nc(N(CCCN(C)C)C(=O)c3cc(-c4cccs4)nc4ccccc34)sc2c1	?	?	?	16µM*	?
COc1ccc(-c2ccc(C(=O)NCCN(C)C)c3occc23)c(C)c1	18µM*	?	-9	?	29µM*
Cc1ccc(NC(=O)c2ccc(=O)[nH]n2)cc1C	15%	-6%	0	-19%	17%
O=S(=O)(CCS(=O)(=O)c1ccccc1)c1ccccc1	?	-18%	?	-23%	-1%
Cc1ccc(NC(=S)N/N=C/c2c(C)nn(-c3ccccc3)c2N2CCCC2)cc1	22%	?	30	12%	5%
CCOC(=O)c1c(C)[nH]c(CCC(=O)Nc2ccc(N(CC)CC)cc2C)c1C	.	?	.	13µM*	.
Cc1ccc(CNC(=O)c2cc(S(=O)(=O)N3CCCCC3)ccc2N2CCOCC2)cc1	3%	18µM*	-9	?	0%
COCCCN1C(=O)C(=O)/C(=C(/O)c2ccc(C)cc2)C1/C=C/c1ccccc1 (centres undefined)	-10%	-12%	-1	7%	11%
COCC(C)NC(=O)c1cc(S(=O)(=O)N2CCCCC2)ccc1N1CCOCC1 (centres undefined)	0%	-5%	8	5%	3%
CC(C)C[C@H]1CNC(=O)C(=O)N1C[C@@H]1CCCN1C[C@H](CC(C)C)N1C[C@H](Cc2ccc(O)cc2)N(CCc2ccccc2)C(=O)C1=O	7%	4%	1	6%	-1%
Cc1ccc(-c2csc(NC(=O)C3CC(=O)N(Cc4ccco4)C3)n2)cc1 (centres undefined)	-13%	?	-65*	?	-13%
Cc1cccc(CN2C(=O)c3ccccc3Sc3ccc(C(=O)NC4CCCCC4)cc32)c1	.	?	.	-9%	.
Cc1cccc(N2CCN(C(=O)CCCn3ncn4c(cc5occc54)c3=O)CC2)c1C	.	26µM*	.	?	.
O=C(NNc1nc2ccc(F)cc2s1)c1cccc(F)c1	15µM*	?	35	12µM*	?
COc1ccc(-c2csc(NC(=O)C3=COCCO3)n2)cc1OC	1%	?	?	?	-3%
COc1ccc(C[C@@H]2OC3(C=CC(=O)C=C3)O[C@H]2Cc2ccc(OC)cc2)cc1	1.3µM*	0.37µM*	-77*	0.41µM*	5.2µM*
O=C(NCc1ccc(F)cc1)C(=O)NCC1OCCN1S(=O)(=O)c1cc(F)ccc1F (centres undefined)	5%	-8%	-12	-18%	8%
COC(=O)c1ccccc1NC(=S)NC(=O)c1cccc2ccccc12	-6%	?	11	16µM*	-3%
COc1ccc(/C=C/C(=O)O)cc1S(=O)(=O)Nc1ccc2c(c1)OCO2	2%	23%	15	-2%	6%
CN1CCN(c2ncc3nc(-c4ccccc4)c(=O)n(C)c3n2)CC1	.	-16%	.	?	.
CCO[C@@H]1c2c(ccc3ccc(=O)oc23)OC(C)(C)[C@@H]1O	3%	-7%	-2	-1%	-1%
O=C(NCc1nnc2n1CCN(Cc1cc3c(cc1Cl)OCO3)CC2)C1CCOC1 (centres undefined)	.	-4%	.	7%	.
CSc1nnc2c3ccccc3n(CCc3ccccc3)c2n1	?	16µM*	0	7.3µM*	-16%
O=C(Cn1nnc(-c2ccc(F)cc2)n1)OCC(=O)c1ccccc1	2%	-15%	21	-1%	-2%
CCOc1ccccc1Nc1sc(C(=O)c2ccc(Cl)cc2)c(N)c1S(=O)(=O)c1ccccc1	.	?	.	-30%	.
SMILES	HT1080 IDH1KD tx	DT40 TDP1 no CPT	IL-1B inflam inh	TDP1 cell CPT	HT1080-NT tox
O=C(CSc1ncnc2nc[nH]c12)c1ccccc1	?	?	-9	-29%	?
Cc1cc(OCCN2CCN(S(=O)(=O)c3ccccc3F)CC2)ccc1C(C)C	-15%	16µM*	0	21µM*	-17%
CCOC(=O)c1cc(-c2ccc(F)cc2)n(CC(=O)NC2CCCCCC2)c1C	.	15µM*	.	16µM*	.
Cc1cc(C)n(-c2nc(SCCN(C)C)c3c4c(sc3n2)COC(C)(C)C4)n1	?	18µM*	-60*	22µM*	18µM*
O=C(COC(=O)CC(c1ccccc1)c1ccccc1)NCc1ccc(Cl)cc1	-2%	-8%	-71*	-27%	-1%
C[C@H]1CN=C2N(CCNC(=O)CCC3CCCCC3)[C@H](Cc3ccc(O)cc3)CN21	-2%	?	-11	?	-3%
CN(C)c1nc(N)nc2c1ncn2C1OC(CO)CC1O (centres undefined)	2%	?	-28	?	1%
CCOC(=O)c1cc(-c2ccccc2)n(CCC(=O)NC2CCCCC2)c1C	.	13µM*	.	?	.
COc1ccc(NC(=O)c2cc3ccccc3oc2=O)c(OC)c1	4%	0%	13	-16%	14%
COc1ccc(Sc2ccc(NC(=O)c3ccccc3Cl)cc2C#N)cc1	?	13µM*	-11	?	?
COc1ccc(C(=O)CC(=O)C(=O)Nc2c(C)cccc2C)cc1	-6%	9.2µM*	-10	21µM*	-29%
CC(=O)c1c(C)oc2ccc(N(C(C)=O)S(=O)(=O)c3ccc(Cl)c([N+](=O)[O-])c3)cc12	6.5µM*	?	-117*	?	?
CCc1ccc(OC2(C)CCN(Cc3ccc(SC)cc3)C2)cc1 (centres undefined)	?	?	-7	?	?
O=C(O)c1cnn(-c2ccccc2)c1-n1cccc1	-1%	-21%	16	-28%	-1%
O=C(NCc1ccco1)c1ccc2c(c1)N(Cc1ccc(F)cc1)C(=O)c1ccccc1S2(=O)=O	.	15µM*	.	?	.
COc1ccc(OC)c(NC(=O)C2CCN(C(=O)C3CC(=O)N(c4ccc(C)cc4)C3)CC2)c1 (centres undefined)	1%	?	-9	-8%	-6%
CC(C)COc1ccc(C/C(N)=N/n2cnnc2)cc1	-9%	5.8µM*	11	5.2µM*	-6%
CCNC(=O)Nc1ccc(-n2nc(C)c(C(=O)OCC)c2C)nc1	0%	?	6	18µM*	0%
COc1cc(CCc2ccccc2)c(C(=O)O)c(O)c1CC=C(C)C	-8%	18µM*	-27	23µM*	-12%

Assay outcomes (PubChem BioAssay)
